Test results taken from PubChem BioAssay.
The source made the active and inactive calls.

Tests used:
[1] = system: PRMT1 (protein arginine N-methyltransferase 1); experiment: small molecules binding arginine methyltransferase PRMT1 – biochemical, small-molecule microarray, 635 nm fluorescence, primary screen (AID 1088); conditions: higher = more signal;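 also: binding of Prmt1 protein to compounds spotted on small-molecule microarray slides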
[2] = growth effects on S. cerevisiae YJM789 – YJM789 clinical isolate, OD600, 24 h, basal, primary screen (AID 1089); conditions: higher = more signal, called active from +8 up or from −8 down;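 also: growth of clinical yeast isolate S. cerevisiae YJM 789 seeded 1000 cells per well; test concentration not given here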
[3] = S. pombe growth modifiers, basal conditions – strain 972, OD600, 24 h, no modulator, primary screen (AID 1090);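 also: basal condition with compound alone and no growth modifier present; test concentration not given here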; conditions: S. pombe 972 growth, higher = more signal, called active from +8 up or from −8 down
[4] = budding yeast growth modifiers under rapamycin – strain BY4716, OD600, 96 h, primary screen (AID 1091); also: test concentration not given here; conditions: S. cerevisiae BY4716 + rapamycin, higher = more signal, called active from +8 up or from −8 down
[5] = target: Torsin-1A-interacting protein 2 (Homo sapiens) (UniProt Q8NFQ8); experiment: small molecules binding lysate-expressed LULL1 – cell lysate, human LULL1 lysate, 635/667 nm fluorescence, primary screen (AID 1092); conditions: small-molecule microarray, hLULL1 lysate binding, 635 nm fluorescence; higher = more signal;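 also: probe is lysate of COS7 cells overexpressing human LULL1; score merges per-feature 667 nm fluorescence with signal-to-noise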
Chain of Torsin-1A-interacting protein 2 (Homo sapiens) (Q8NFQ8 whole entry, looked up): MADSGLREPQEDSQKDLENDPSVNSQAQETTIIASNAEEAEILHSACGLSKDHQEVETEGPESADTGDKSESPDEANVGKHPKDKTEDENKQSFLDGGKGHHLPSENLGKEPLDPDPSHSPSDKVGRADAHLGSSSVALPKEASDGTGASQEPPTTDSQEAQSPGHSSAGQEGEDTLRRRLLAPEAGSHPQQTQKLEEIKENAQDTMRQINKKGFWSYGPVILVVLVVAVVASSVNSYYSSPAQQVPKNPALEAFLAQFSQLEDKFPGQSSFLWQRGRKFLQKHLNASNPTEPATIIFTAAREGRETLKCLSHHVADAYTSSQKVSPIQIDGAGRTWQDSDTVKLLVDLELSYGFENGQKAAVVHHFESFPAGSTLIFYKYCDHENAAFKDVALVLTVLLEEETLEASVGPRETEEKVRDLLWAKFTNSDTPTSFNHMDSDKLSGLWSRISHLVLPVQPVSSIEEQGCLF

[6] = optical density change of DRC41 E. coli – strain DRC41, OD650, 24 h, E. coli filamentation project, primary screen (AID 1093);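 also: MC1000 strain lacking acrAB efflux and sulA so SOS filamentation is blocked; test concentration not given here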; conditions: E. coli DRC41 growth, higher = more signal, called active from +8 up or from −8 down
[7] = probe aLefty2 binding to arrayed compounds – biochemical, biotinylated probe, 635/667 nm fluorescence, primary screen (AID 1094); conditions: small-molecule microarray, higher = more signal;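 also: score merges spot fluorescence near 667 nm with spot signal-to-noise ratio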
[8] = system: Noggin (protein binding on small-molecule microarray); experiment: small molecules binding Noggin protein – biochemical, 635/667 nm fluorescence, primary screen (AID 1095); conditions: 635 nm fluorescence, higher = more signal;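 also: score merges 667 nm feature fluorescence with signal to noise over triplicate slides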
[9] = target: Neurogenic locus notch homolog protein 3 (Homo sapiens) (UniProt Q9UM47); experiment: small molecules binding NOTCH3 protein – biochemical, 635/667 nm fluorescence, primary screen (AID 1096); conditions: small-molecule microarray, 635 nm fluorescence, higher = more signal
Chain of Neurogenic locus notch homolog protein 3 (Homo sapiens) (Q9UM47 whole entry, looked up): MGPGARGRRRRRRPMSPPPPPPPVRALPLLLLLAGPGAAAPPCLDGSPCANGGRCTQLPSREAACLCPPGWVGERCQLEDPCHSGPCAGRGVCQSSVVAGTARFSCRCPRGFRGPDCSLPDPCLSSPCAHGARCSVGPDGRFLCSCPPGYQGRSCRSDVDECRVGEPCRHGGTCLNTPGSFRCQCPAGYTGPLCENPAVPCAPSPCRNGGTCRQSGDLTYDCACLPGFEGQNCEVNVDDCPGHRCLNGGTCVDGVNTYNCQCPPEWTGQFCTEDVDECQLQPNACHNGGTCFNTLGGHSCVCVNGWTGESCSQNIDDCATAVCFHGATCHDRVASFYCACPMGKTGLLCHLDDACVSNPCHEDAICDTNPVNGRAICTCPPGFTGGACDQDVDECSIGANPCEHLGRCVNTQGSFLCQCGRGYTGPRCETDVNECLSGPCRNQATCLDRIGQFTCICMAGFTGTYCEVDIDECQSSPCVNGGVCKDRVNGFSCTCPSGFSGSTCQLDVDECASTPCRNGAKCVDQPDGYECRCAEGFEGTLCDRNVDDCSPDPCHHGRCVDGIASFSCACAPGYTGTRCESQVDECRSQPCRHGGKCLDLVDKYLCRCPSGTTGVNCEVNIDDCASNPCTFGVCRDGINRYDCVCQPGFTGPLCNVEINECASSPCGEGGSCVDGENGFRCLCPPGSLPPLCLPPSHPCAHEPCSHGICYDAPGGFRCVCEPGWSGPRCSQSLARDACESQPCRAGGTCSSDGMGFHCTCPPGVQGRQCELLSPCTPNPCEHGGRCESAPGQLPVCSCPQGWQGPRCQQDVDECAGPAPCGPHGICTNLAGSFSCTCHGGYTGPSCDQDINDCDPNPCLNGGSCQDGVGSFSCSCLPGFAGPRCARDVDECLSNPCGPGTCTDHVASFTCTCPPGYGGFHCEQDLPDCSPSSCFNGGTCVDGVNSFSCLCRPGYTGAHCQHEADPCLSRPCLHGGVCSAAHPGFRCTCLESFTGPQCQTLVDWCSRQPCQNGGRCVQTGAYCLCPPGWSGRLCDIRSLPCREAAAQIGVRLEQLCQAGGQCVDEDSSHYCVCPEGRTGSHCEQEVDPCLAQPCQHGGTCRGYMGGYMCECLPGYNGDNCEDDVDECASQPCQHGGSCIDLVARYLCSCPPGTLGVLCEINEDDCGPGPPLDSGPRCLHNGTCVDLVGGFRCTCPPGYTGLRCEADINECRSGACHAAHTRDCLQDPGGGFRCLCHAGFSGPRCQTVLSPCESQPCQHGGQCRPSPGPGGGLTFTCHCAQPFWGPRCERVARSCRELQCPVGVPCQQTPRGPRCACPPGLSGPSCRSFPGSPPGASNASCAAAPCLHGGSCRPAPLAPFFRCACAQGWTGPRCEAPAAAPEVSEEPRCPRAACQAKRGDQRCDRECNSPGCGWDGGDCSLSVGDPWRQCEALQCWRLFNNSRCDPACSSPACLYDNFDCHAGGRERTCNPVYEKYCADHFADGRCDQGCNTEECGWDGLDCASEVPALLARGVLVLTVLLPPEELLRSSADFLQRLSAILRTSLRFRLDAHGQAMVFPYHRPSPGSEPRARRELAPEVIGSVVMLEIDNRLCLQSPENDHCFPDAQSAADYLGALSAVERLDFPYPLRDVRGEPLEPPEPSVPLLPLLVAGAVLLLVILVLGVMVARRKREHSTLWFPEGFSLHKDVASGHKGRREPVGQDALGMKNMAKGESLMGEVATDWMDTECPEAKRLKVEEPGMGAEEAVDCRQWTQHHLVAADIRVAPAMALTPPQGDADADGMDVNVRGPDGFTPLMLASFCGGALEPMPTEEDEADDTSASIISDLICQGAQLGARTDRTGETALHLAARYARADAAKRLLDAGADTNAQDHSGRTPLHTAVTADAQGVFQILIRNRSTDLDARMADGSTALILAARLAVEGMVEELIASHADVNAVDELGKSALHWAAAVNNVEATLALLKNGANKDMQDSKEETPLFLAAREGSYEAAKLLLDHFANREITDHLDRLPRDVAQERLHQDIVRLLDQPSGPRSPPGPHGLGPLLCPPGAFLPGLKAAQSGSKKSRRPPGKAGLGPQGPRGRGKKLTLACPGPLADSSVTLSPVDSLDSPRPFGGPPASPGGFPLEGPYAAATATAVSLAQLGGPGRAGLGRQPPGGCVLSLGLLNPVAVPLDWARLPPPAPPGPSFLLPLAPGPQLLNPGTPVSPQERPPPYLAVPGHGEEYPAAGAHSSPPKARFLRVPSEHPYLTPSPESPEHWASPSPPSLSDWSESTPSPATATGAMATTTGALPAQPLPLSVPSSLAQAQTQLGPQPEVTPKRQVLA

[10] = probe aEGFR binding to arrayed compounds – biochemical, biotinylated probe, 635/667 nm fluorescence, primary screen (AID 1097); conditions: small-molecule microarray, higher = more signal;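 also: probe is a biotinylated anti-EGFR antibody binding compounds printed on slides; score combines fluorescence near 667 nm and signal to noise of each spot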
[11] = system: Plasmodium falciparum Sir2 (PF13_0152, Sir2A); experiment: Plasmodium falciparum Sir2A binding compounds – biochemical, small-molecule microarray, 635 nm fluorescence, primary screen (AID 1098); conditions: fluorescence 635 nm, higher = more signal;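 also: score merges spot fluorescence intensity with its signal-to-noise ratio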
[12] = probe aDKK1 binding to arrayed compounds – biochemical, biotinylated probe, 635/667 nm fluorescence, primary screen (AID 1099); conditions: small-molecule microarray, higher = more signal;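 also: score merges 667nm spot fluorescence with signal to noise across triplicate slides; reference of the scale not given here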
[13] = probe aCHRDL2 binding to arrayed compounds – biochemical, biotinylated probe, 635/667 nm fluorescence, primary screen (AID 1100); conditions: small-molecule microarray, higher = more signal
[14] = change in splice reporter luminescence, either direction, cell-based, HEK293, spliceosome inhibition project, primary screen (AID 1101); conditions: HEK293 splicing luciferase reporter, 24 h, higher = more signal, called active from +8 up or from −8 down;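 also: HEK293 cells carrying a splicing-competent luciferase reporter gene; test concentration not given here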
[15] = target: Fibroblast growth factor 10 (Homo sapiens) (UniProt O15520); experiment: compounds binding fibroblast growth factor 10 – biochemical, small-molecule microarray, 635 nm fluorescence, primary screen (AID 1102); conditions: FGF10 binding, fluorescence 635 nm, higher = more signal
Chain of Fibroblast growth factor 10 (Homo sapiens) (O15520 whole entry, looked up): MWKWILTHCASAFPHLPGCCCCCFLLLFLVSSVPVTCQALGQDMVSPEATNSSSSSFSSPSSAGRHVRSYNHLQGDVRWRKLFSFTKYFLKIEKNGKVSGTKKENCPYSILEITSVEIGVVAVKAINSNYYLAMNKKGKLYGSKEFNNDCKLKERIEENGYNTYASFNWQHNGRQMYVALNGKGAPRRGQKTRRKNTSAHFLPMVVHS

[16] = system: glycogen synthase kinase-3 (GSK3A per assay name; protocol says GSK3B); experiment: compounds binding glycogen synthase kinase-3 – biochemical, small-molecule microarray, 635 nm fluorescence, GSK3A, primary screen (AID 1103); conditions: fluorescence 635 nm, higher = more signal; also: the record names both GSK3A and GSK3B
[17] = target: Epidermal growth factor receptor (Homo sapiens) (UniProt P00533); experiment: compounds binding epidermal growth factor receptor – biochemical, small-molecule microarray, 635 nm fluorescence, primary screen (AID 1104); conditions: EGFR binding, higher = more signal;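 also: score merges 667 nm emission intensity with spot signal to noise over triplicate slides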
Chain of Epidermal growth factor receptor (Homo sapiens) (P00533 whole entry, looked up): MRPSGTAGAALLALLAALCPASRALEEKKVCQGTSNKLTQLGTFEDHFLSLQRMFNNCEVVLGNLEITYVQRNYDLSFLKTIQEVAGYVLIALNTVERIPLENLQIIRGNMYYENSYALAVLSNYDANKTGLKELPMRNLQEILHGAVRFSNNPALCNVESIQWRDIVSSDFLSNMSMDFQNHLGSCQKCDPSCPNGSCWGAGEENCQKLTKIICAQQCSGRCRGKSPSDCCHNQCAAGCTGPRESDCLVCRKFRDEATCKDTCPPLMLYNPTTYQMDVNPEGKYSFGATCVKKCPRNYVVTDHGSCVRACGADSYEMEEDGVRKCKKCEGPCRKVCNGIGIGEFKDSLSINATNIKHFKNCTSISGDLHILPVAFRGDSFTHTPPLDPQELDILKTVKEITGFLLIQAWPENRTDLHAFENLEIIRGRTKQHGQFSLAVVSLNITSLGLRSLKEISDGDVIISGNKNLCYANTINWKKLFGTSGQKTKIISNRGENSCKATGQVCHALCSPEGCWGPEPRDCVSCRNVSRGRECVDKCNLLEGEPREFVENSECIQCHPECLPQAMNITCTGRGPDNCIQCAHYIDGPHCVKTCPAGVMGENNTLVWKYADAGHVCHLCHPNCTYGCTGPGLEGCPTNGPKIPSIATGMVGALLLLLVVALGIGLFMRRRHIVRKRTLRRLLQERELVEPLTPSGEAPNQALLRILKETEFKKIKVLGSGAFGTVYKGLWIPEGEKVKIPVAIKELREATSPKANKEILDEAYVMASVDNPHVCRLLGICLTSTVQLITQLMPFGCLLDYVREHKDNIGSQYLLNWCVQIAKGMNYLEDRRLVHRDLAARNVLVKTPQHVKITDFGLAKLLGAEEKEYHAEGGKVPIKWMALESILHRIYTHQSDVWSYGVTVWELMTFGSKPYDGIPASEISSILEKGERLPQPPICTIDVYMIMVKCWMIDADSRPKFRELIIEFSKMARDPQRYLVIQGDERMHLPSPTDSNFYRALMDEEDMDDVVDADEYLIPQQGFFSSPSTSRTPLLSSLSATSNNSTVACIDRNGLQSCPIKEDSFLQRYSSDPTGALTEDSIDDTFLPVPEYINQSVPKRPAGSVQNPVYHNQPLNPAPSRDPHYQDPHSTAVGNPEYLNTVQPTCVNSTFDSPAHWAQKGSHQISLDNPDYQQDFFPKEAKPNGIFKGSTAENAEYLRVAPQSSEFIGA

[18] = target: Follistatin-related protein 3 (Homo sapiens) (UniProt O95633); experiment: compounds binding follistatin-related protein 3 – biochemical, small-molecule microarray, 635 nm fluorescence, primary screen (AID 1105); conditions: FSTL3 binding, higher = more signal;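 also: score merges emission near 667 nm and signal to noise per printed spot across three slides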
Chain of Follistatin-related protein 3 (Homo sapiens) (O95633 whole entry, looked up): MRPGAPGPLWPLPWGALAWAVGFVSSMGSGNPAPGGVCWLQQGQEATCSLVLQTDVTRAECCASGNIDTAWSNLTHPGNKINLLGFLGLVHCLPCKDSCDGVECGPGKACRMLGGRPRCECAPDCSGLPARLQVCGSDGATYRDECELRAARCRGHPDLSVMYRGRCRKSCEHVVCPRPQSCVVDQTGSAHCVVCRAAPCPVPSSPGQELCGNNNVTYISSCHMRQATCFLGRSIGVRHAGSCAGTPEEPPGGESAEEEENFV

[19] = target: Dickkopf-related protein 1 (Homo sapiens) (UniProt O94907); experiment: small molecules binding DKK1 protein – biochemical, small-molecule microarray, 635 nm fluorescence scan, primary screen (AID 1106); conditions: higher = more signal;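 also: score merges emission near 667 nm with signal to noise over three replicate slides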
Chain of Dickkopf-related protein 1 (Homo sapiens) (O94907 whole entry, looked up): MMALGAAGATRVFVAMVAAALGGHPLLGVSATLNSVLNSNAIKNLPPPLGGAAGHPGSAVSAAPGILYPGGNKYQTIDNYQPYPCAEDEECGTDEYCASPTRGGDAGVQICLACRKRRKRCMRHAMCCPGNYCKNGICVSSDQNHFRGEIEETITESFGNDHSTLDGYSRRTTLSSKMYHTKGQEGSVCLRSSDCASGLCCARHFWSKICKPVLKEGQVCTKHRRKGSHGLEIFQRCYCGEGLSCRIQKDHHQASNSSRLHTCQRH

[20] = system: Inhibin beta A chain (activin A); experiment: small molecules binding activin A – biochemical, small-molecule microarray, 635 nm fluorescence scan, primary screen (AID 1107); conditions: INHBA, higher = more signal;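 also: mouse activin A protein probed at 4.33 µg/mL on printed slides; score merges bound-protein fluorescence near 667 nm with spot signal-to-noise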

Structure (SMILES) | composite z-score [1] | z-score [2] | z-score [3] | z-score [4] | composite z-score [5] | z-score [6] | composite z-score [7] | composite z-score [8] | composite z-score [9] | composite z-score [10] | composite z-score [11] | composite z-score [12] | composite z-score [13] | z-score [14] | composite z-score [15] | composite z-score [16] | composite z-score [17] | composite z-score [18] | composite z-score [19] | composite z-score [20]
CCCCN1CC=CC23O[C@@H]4C=CCOC(=O)[C@@H]4[C@H]2C(=O)N(C(CO)C(C)C)[C@@H]3C1=O (stereo not given in full) | -0.453 | -0.161 (inactive) | -0.325 (inactive) | 0.752 (inactive) | -1.06 | -0.505 (inactive) | -0.118 | -0.319 | -0.743 | -0.217 | -0.662 | -0.353 | -0.476 | -0.116 (inactive) | -0.372 | -0.13 | -0.759 | 0.0236 | 0.185 | 0.843
COCCOC(=O)N1C(=O)[C@@]2(c3cc(C#Cc4ccc(OC)cc4)ccc31)[C@H](c1ccc(OCCO)cc1)N1[C@H](c3ccccc3)[C@H](c3ccccc3)OC(=O)[C@H]1[C@@H]2C(=O)N1CCCCCCC1 | 1.49 | -1.32 (inactive) | -0.0066 (inactive) | 3.2 (inactive) | 3.3 | 0.106 (inactive) | 1.45 | 2.09 | 0.955 | 0.882 | 1.7 | 2.22 | 1.36 | -1.58 (inactive) | 0.821 | 1.24 | 0.719 | 1.52 | 1.29 | 1.65
COC(=O)[C@@]1(Cc2ccc(OC)cc2)[C@@H]2[C@@H](CC(=O)[C@H]2CC(=O)C(=O)N2CCCC2)CN1C(=O)c1ccccc1 | 0.281 | -0.347 (inactive) | 0.304 (inactive) | -0.0364 (inactive) | 2.6 | -0.455 (inactive) | 1.76 | 0.156 | 1.09 | 1.26 | 1.66 | 2.76 | 1.21 | -2.69 (inactive) | 1.44 | 1.07 | 0.725 | 0.868 | 0.823 | 0.846
COC(=O)[C@]1(CO)N=C(c2ccc(OCCCO)cc2)O[C@@H]1c1ccccc1CN=[N+]=[N-] | 0.575 | 0.11 (inactive) | 0.44 (inactive) | 1.85 (inactive) | 0.852 | 0.628 (inactive) | -0.0884 | 0.227 | -0.318 | -0.285 | 0.853 | 0.109 | 0.292 | 0.706 (inactive) | 0.0716 | 0.421 | -0.237 | 0.0239 | 0.102 | 0.193
CC(C)C[C@@H]1NC(=O)[C@H]2C[C@@H](C(=O)NCCCCCNC(=O)CS)[C@@H](c3ccc(O)cc3)N2C1=O | 1.54 | 0.553 (inactive) | -0.12 (inactive) | 0.871 (inactive) | 2.11 | 0.488 (inactive) | -0.077 | 0.528 | 0.634 | -0.0007 | 1.56 | -0.0363 | 0.203 | 0.0983 (inactive) | 1.08 | 1.33 | 0.521 | 0.848 | 1.01 | 0.0563
CC1CC/C=C\[C@H]2OC34C=CCN(CCN5CCOCC5)C(=O)[C@H]3N(CCCCCCO)C(=O)[C@@H]4C2C(=O)O1 (stereo not given in full) | -0.592 | 0.0356 (inactive) | -0.573 (inactive) | 0.132 (inactive) | 0.318 | -0.263 (inactive) | -0.192 | -0.403 | -0.218 | -0.278 | 0.195 | -0.301 | 0.0746 | 0.433 (inactive) | -0.721 | -0.993 | -1 | -0.704 | -0.355 | 0.516
CN(C)CCCCNC(=O)[C@H]1C[C@H]2C(=O)N[C@@H](Cc3ccccc3)C(=O)N2[C@H]1c1cccc(OCCO)c1 | 0.193 | -1.11 (inactive) | 0.0737 (inactive) | -0.247 (inactive) | 0.33 | 1.13 (inactive) | -0.0924 | 0.622 | 0.307 | -0.0512 | 1.2 | -0.336 | 0.336 | -1.9 (inactive) | -0.407 | -1.51 | 0.0459 | 0.198 | 0.574 | -0.272
CC=CC(O)C1C=CC2C(=O)N(C)C(=O)C2N1NC(=O)OC(C)(C)C (stereo not given) | 0.534 | -0.219 (inactive) | 0.64 (inactive) | 0.0896 (inactive) | 0.522 | -1.13 (inactive) | -0.286 | 0.251 | 0.775 | -0.0244 | 0.589 | 0.112 | -0.388 | 1.54 (inactive) | 0.216 | 0.423 | 0.271 | 0.864 | 0.739 | 1.04
CC1(C)OC[C@@]23C=C(Br)[C@@H](C[C@H]12)[C@@]1(CO1)C3=O | -0.0986 | 0.409 (inactive) | -1.24 (inactive) | 0.125 (inactive) | -0.202 | -0.665 (inactive) | -0.153 | 0.232 | 0.378 | -0.109 | 0.0908 | -0.123 | -0.567 | 0.0884 (inactive) | 0.447 | 0.691 | 0.376 | 0.564 | 0.356 | 0.174
C=CCC(OC(C)=O)[C@@H]1[C@@H](N(Cc2ccc(-c3ccccc3)cc2)C(=O)c2ccc(-c3ccccc3)cc2)c2cc(OCCCO)ccc2N1C(=O)c1ccc2ccccc2n1 (stereo not given in full) | 0.474 | -0.755 (inactive) | -0.638 (inactive) | -0.0474 (inactive) | 0.183 | 0.853 (inactive) | 0.121 | 0.408 | 0.361 | -0.0494 | 0.212 | 0.103 | 0.168 | -1.27 (inactive) | 0.46 | 0.213 | -0.486 | 0.204 | -0.328 | 1.38
